Rows were chosen to be rich in hits. Some 0.92% of all compounds tested hit in one or more screens of this group.
BLM helicase inh – blocks DNA unwinding by human BLM helicase; AID 2528; hit rate 0.2% among 350,000; recombinant BLM DNA unwinding, fluorescence dequenching; P54132; Potency, µM (top dose mostly 56.1 µM), for the others: at the top dose activity change, negative = inhibition, most hits filed as inhibitors;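 note: plate controls were vehicle for no effect and no enzyme for full effect; nearly all actives have a fitted effect of over 35% in size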
FEN1 inh-1 – blocks human flap endonuclease 1. hit rate 0.35% among 390,000. Recombinant FEN1 flap cleavage, fluorescence, 15 min. P39748. Potency, µM (doses to about 114 µM), inactives show top-dose activity change, negative = inhibition, actives largely listed as inhibitors. AID 588795; note: % is set by controls: 0 for no effect and ±100 for the full control effect; nearly all actives have a fitted effect of over 65% in size
Target sequence (P39748 whole entry, looked up): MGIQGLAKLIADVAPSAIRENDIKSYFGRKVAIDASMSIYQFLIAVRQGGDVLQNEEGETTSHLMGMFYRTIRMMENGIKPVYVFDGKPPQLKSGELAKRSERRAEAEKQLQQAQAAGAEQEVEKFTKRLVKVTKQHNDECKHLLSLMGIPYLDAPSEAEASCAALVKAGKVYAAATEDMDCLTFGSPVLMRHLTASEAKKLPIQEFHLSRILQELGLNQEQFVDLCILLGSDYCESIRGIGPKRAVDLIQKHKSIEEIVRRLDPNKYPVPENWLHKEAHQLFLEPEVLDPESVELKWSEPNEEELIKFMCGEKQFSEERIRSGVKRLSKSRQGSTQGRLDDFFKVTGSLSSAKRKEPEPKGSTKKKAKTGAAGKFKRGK
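Read-out was taken twice, immediately and after 15 min, following addition of 50 nM substrate to 10 nM FEN1 that had sat with test compound for 15 min at room temperature. Curves came from a four-parameter Hill model.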
APEX1 inh – APE1 (human) endonuclease inhibition | AID 2517 | P27695 | Potency, µM (doses to about 65.8 µM), for inactives: top-dose activity change, negative = inhibition, usual class: inhibitors | recombinant APE1, TAMRA/BHQ-2 abasic DNA cleavage fluorescence | hit rate 0.35% among 350,000;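 note: plate controls were vehicle for no effect and reference inhibitor for full effect; nearly all actives have a fitted effect of over 55% in size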
Target sequence (P27695 whole entry, looked up): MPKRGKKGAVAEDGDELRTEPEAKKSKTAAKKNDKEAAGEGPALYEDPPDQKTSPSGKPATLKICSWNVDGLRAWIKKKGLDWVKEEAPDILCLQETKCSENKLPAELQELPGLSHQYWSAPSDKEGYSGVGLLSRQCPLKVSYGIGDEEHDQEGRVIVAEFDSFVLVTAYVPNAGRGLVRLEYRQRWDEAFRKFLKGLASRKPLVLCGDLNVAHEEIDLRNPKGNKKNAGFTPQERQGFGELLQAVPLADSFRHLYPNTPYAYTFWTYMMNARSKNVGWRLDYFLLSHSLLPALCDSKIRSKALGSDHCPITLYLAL
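Endonuclease cleavage of a quenched abasic-site DNA duplex (50 nM) by APE1 (0.75 nM) was tracked by TAMRA dequenching. Compounds were preincubated with enzyme 15 min at room temperature; data normalized to buffer-only and DMSO wells plus NSC13755 control.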
RECQ1 helicase – inhibitors of human RECQ1 DNA helicase; P46063; RECQ1 DNA unwinding, red fluorescence kinetic read; Potency, µM (series often up to 57.3 µM), inactives show top-dose activity, negative = inhibition, actives largely listed as inhibitors; hit rate 0.54% among 240,000;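 note: plate controls were vehicle for no effect and no enzyme for full effect; nearly all actives have a fitted effect of over 30% in size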
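RECQ1T1 50 nM; forked duplex (20 bp + 30-nt ss tails) 200 nM, ATP 2 mM final; pH 8.0, 2 mM MgCl2, 2.5 ug/ml poly(dI-dC); 15 min compound preincubation; discontinuous kinetic read over 2 h at RT.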
TDP1 inh – inhibitors of human tyrosyl-DNA phosphodiesterase TDP1; Q9NUW8; recombinant TDP1, AlphaScreen DNA substrate cleavage; Potency, µM (top dose mostly 130 µM), without a hit: at the top dose activity change, negative = inhibition, usual class: inhibitors; hit rate 0.28% among 350,000; note: % is set by controls: 0 for no effect and ±100 for the full control effect; nearly all actives have a fitted effect of over 40% in size
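AlphaScreen read-out: signal falls as enzyme removes the 3' tyrosine-FITC from a 5'-biotinylated DNA oligo (15 nM, 5 min, RT). Enzyme was E. coli-made recombinant Tdp1 at 1 nM, exposed to compound for 15 min beforehand; beads 10 ug/ml, 10 min.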
FEN1 inh-2 – FEN1 inhibition, cherry-pick retest. shares compounds with FEN1 inh-1. FEN1 flap cleavage, TAMRA/BHQ2 fluorogenic DNA substrate. Potency, µM, usual class: inhibitors. hit rate 79% among 880; note: nearly all actives have a fitted effect of over 60% in size
The depositor's hits bear a star; i = inactive; u = inconclusive; x = no result given; [ ] = another dose, or the depositor's remark. Calls come from the whole dose curve; as a rule, active = well fitted curve in the direction sought with a large enough effect; inconclusive = small, poorly fitted or top-dose-only effect, or another doubt; inactive = no such curve, though single readings can be large; an effect the other way counts as inactive or inconclusive. Potency is the fitted concentration of half-maximal effect.

SMILES	BLM helicase inh	FEN1 inh-1	APEX1 inh	RECQ1 helicase	TDP1 inh	FEN1 inh-2
N#Cc1nc(Nc2cccc(C(F)(F)F)c2)nc(NC2CCCC2)n1	x	x	x	x	1%	x
COc1ccccc1CN1C(=O)c2ccncc2C1=O	1%	4%	-1%	-7%	1%	x
C=C1/C(=C\C=C2/CCC[C@]3(C)C([C@H](C)CCCC(C)(C)O)CC[C@@H]23)C[C@@H](O)C[C@@H]1O (some centres not stated)	x	x	1%	3%	11%	x
O=C(OCC(=O)N1CCc2ccccc21)c1ccc([N+](=O)[O-])o1	x	u	-29%	x	0%	8.5*
COC(=O)c1c(SCC(=O)Nc2cc(C)cc(C)c2)[nH]c2ccccc2c1=O	-4%	2%	x	x	6%	x
COc1cc2nc(N3CCCN(C)CC3)nc(N3CCN(C)CC3)c2cc1OC	x	-4%	x	x	x	x
COC(=O)CSc1nc2c(c(-c3ccc(O)cc3)c1C#N)CCCC2	-15%	-3%	-2%	-1%	5%	x
N#Cc1nonc1-c1ccccc1	x	x	2%	x	x	x
Cc1cc(C(Br)(Br)Br)nc2ccccc12	x	-17%	x	x	x	x
O=C(O)c1cc(O)c2c(c1)[C@@H]([C@H]1c3cc(C(=O)O)cc(O)c3C(=O)c3c(O[C@@H]4O[C@H](CO)[C@@H](O)[C@H](O)[C@H]4O)cccc31)c1cccc(OC3O[C@H](CO)[C@@H](O)[C@H](O)[C@H]3O)c1C2=O (some centres not stated)	x	u	0.084µM*	x	x	30*
CCN(CC)c1ccc(/C=C/c2cccc[n+]2C)c(OC)c1	0%	u	-9%	x	x	27*
CCC[C@@H]1C[C@@H](C(=O)N[C@@H]([C@H]2O[C@H](SC)[C@H](OP(=O)(O)O)[C@@H](O)[C@H]2O)[C@H](C)Cl)N(C)C1	x	x	-3%	x	x	x
CCOC(=O)c1ccc(N2C(=O)c3n[nH]c(-c4ccco4)c3C2c2ccc(C)cc2)cc1 (configuration not stated)	-17%	-26%	x	x	7%	x
CN(CCC#N)C(=O)COC(=O)c1c2c(nc3ccccc13)/C(=C\c1ccco1)CC2	x	50µM*	x	x	x	67*
CC1Sc2ccc(S(=O)(=O)N3CCC(C(=O)Nc4ccc(Cl)cc4)CC3)cc2NC1=O (configuration not stated)	-6%	u	-5%	x	1%	48*
CCc1cccc(CC)c1NC(=O)c1c(C)oc2ccc(O)c(CN3CCOCC3)c12	-5%	27%	x	x	1%	x
CCN(CC)CCCNc1nc2ccccc2c2[nH]c3ccc(OC)cc3c12	x	3.5µM*	x	x	x	2.7*
C=C(C)[C@@H]1C2=CC(C(=O)OC)=C(C[C@@H](C(=C)C)[C@H]3O[C@H]3C3=C[C@H]1OC3=O)O2	x	-1%	x	x	1%	x
CC[N+](CC)(CC)CCCCOc1ccc2c(c1)C(=O)c1cc(OCCCC[N+](CC)(CC)CC)ccc1-2	u	13µM*	u	-7%	x	21*
Cc1c(NC(=O)/C(C#N)=C/c2ccccc2)c(=O)n(-c2ccccc2)n1C	-1%	-3%	10%	-8%	5%	x
NS(=O)(=O)c1cccc(NC(=O)c2cccc(N3C(=O)c4ccccc4C3=O)c2)c1	x	-8%	-19%	x	3%	x
Oc1ccc(N=Nc2ccccc2-c2nn[nH]n2)c(O)c1	-2%	u	-12%	x	x	38*
O=C1CCc2cc(S(=O)(=O)Nc3cccc(-c4ccccc4)c3)ccc2N1	x	x	x	x	2%	x
COc1ccc2nc(-c3ccc(N(C)C)cc3)sc2c1	0%	x	-2%	i	4%	x
COc1ccc2c([N+](=O)[O-])c(Cl)[nH]c2c1	-7%	18µM*	2%	8%	-2%	34*
SMILES	BLM helicase inh	FEN1 inh-1	APEX1 inh	RECQ1 helicase	TDP1 inh	FEN1 inh-2
Cc1cc(N(C)C)ccc1/C=C/c1ccnc2ccccc12	x	-10%	x	x	x	x
O=C1C(=O)N(O)C2CCCCC2N1O (configuration not stated)	-2%	18µM*	0%	-5%	0%	24*
Cc1sc(NC(=O)CSc2nc(O)cc(=O)[nH]2)nc1-c1ccccc1	u	50µM*	2%	i	6%	67*
CC(C)OC(=O)c1cccc(C(=O)Oc2ccccc2)n1	-1%	-5%	-3%	-14%	0%	x
N#CC(C#N)=C(N)/C(C#N)=C/c1cc(O)c(O)c(O)c1	x	8.9µM*	u	u	x	19*
O=C(NC1=C(Nc2ccc(Cl)cc2)C(=O)c2ccccc2C1=O)c1ccccc1	-7%	-4%	0%	0%	7%	x
O=C1NC(=Nc2ccccc2Cl)S/C1=C\c1cc([N+](=O)[O-])ccc1O	-12%	u	-11%	x	x	u
O=C(CNC(=O)c1ccccc1Cl)OC(C(=O)Nc1cc(C(F)(F)F)ccc1Cl)c1ccccc1 (configuration not stated)	x	x	x	x	-3%	x
COc1ccc(Cn2c(CCC(=O)Nc3cc(OC)c(OC)c(OC)c3)nc3cccnc32)cc1	1%	-6%	x	x	6%	x
COc1ccc(C(=O)NNC(=O)c2ccc(S(=O)(=O)N3CC(C)OC(C)C3)cc2)cc1 (configuration not stated)	-5%	4%	18%	9%	3%	x
COc1ccc(-c2nc(CCNC(=O)Cc3ccc(F)cc3)cs2)cc1	-1%	16%	x	x	2%	x
NCCCNc1ncnc2ccc(-c3ccc4c(c3)OCO4)cc12	x	x	x	x	x	38*
CN1/C(=C\C=C2/SC(=S)NC2=O)C(C)(C)c2ccccc21	u	u	25µM*	32µM*	6%	67*
COc1cc(/C=C2/SC(=S)N(CC3CCCO3)C2=O)ccc1O (configuration not stated)	-19%	45µM*	u	32µM*	7%	43*
Cc1cc(Br)ccc1NC(=O)CCSc1ccccc1	-1%	-3%	-5%	-4%	-2%	x
COc1ccc2[nH]c3c(=O)n(CCCCC(=O)NCCN4CCCC4)c(=S)[nH]c3c2c1	-27%	u	1%	-19%	-1%	u
CN(C)c1ccc(C=c2c3ccccc3n3c2c2c([n+]3C)CCCC2)cc1	x	22µM*	x	x	x	30*
O=C(COC(=O)c1ccccc1)Nc1ncc([N+](=O)[O-])s1	x	45µM*	3.4µM*	x	x	67*
COc1cccc(C2c3c(ncn(CCCN4CCOCC4)c3=N)Oc3ccc4ccccc4c32)c1 (configuration not stated)	x	x	x	x	x	38*
O=C(Nc1ccc(OC(F)(F)F)cc1)c1noc2c1CCCC2	-4%	2%	x	x	4%	x
COc1cccc(Nc2nc(C#N)nc(NC3CCCC3)n2)c1	x	x	x	x	-3%	x

From PubChem
